For some assays here: Potency and affinity values are given separately.
Tests used:
Parameters in all cases: scale not given: direction of the effect not stated beside the values
[1] = molecular target: Protein translocase subunit SecA (Escherichia coli (strain K12)) (UniProt P10408); assay: Assay to Identify E. coli SecA ATPase Inhibitors; format: functional; conditions: 30 µM
[2] = molecular target: T1, Ubiquitin-activating enzyme e1, putative (Leishmania donovani (strain BPK282A1)) (UniProt E9BSI1); assay: Leishmania donovani Ubiquitin Activating Enzyme (LdE1); format: functional; conditions: 30 µM
T1 sequence (whole entry): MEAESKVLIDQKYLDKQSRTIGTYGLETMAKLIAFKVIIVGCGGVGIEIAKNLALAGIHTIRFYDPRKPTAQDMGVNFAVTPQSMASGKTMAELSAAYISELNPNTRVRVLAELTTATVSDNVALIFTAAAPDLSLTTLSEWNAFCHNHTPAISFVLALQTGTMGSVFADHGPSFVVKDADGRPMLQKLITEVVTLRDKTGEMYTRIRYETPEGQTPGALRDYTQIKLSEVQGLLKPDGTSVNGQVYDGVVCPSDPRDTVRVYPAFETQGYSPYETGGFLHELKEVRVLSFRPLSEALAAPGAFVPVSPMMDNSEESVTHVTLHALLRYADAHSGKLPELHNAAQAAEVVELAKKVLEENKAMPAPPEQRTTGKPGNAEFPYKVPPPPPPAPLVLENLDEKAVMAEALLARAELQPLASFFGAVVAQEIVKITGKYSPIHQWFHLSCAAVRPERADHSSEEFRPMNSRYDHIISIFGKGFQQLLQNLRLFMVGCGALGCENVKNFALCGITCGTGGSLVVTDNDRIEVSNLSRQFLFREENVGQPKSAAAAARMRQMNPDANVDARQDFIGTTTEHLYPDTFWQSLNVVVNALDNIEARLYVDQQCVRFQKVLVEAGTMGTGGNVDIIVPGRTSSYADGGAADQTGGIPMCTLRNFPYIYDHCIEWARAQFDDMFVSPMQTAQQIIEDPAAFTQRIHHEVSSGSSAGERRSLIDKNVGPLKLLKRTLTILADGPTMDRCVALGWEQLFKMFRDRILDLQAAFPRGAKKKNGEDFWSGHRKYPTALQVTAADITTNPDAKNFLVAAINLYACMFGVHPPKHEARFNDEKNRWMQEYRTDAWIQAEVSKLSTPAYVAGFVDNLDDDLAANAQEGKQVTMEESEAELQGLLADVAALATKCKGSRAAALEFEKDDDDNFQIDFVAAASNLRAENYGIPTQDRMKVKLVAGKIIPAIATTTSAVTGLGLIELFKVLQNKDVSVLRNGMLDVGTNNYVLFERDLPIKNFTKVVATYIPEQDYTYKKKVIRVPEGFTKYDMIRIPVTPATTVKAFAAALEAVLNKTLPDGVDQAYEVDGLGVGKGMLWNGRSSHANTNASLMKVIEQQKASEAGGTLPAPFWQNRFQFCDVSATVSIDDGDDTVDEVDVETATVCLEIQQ

[3] = molecular target: AMP-activated protein kinase, AMPK (Homo sapiens) (UniProt P54646+O43741+P54619+Q9UGJ0+Q9Y478+Q13131+Q9UGI9); assay: AMP-dependent Kinase enzyme assay. An in vitro enzyme assay that detects ADP turnover that is directly proportional to AMPK activity. This uses naive AMPK that is activated during the assay with MK-8722; format: functional; conditions: 30 µM
[4] = molecular target: Sialic acid-binding Ig-like lectin 9 (Homo sapiens) (UniProt Q9Y336); assay: Hs-Siglec9 ALPHAscreen SOP 20170721; conditions: 10 µM
Trypanosoma cruzi = assay: Trypanosoma cruzi phosphomannomutase and mannose-1-phosphate guanylyltransferase assay; format: functional; conditions: 10 µM
[5] = molecular target: T2, Arginase-2, mitochondrial (Homo sapiens) (UniProt P78540); assay: in vitro enzyme assay to detect the production of urea directly proportional to the activity of Arginase II; format: functional; conditions: 33.3 µM; note: in the data most compounds retested in dose-response had high values
T2 sequence (whole entry): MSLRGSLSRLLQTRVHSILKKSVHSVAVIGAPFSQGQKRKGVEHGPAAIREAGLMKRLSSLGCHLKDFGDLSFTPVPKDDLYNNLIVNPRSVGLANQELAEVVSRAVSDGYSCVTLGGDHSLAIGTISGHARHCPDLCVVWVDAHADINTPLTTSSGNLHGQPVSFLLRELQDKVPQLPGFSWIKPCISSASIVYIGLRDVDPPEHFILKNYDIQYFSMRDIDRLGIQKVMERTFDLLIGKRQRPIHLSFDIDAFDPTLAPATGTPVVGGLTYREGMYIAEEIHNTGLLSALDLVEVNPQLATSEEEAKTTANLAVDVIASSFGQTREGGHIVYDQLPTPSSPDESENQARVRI

[6] = molecular target: T3, Proteasome subunit beta (Trypanosoma cruzi) (UniProt O96673); assay: Trypanosoma cruzi proteasome chymotrypsin-like activity (TcProtChymo) assay.; note: in the data most compounds retested in dose-response had high values; format: functional; conditions: 9.37 µM
T3 sequence (whole entry): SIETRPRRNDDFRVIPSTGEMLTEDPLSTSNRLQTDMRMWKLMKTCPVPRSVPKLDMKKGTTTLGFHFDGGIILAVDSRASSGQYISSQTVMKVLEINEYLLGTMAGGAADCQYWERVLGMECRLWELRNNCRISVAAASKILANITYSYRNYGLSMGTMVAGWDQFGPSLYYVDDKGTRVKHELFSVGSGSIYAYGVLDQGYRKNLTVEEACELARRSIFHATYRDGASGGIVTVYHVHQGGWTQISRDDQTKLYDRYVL

Homo sapiens = species on record: Homo sapiens; assay: To identify inhibition of the IFN signalling (Jak-Stat) pathway via expression of an eGFP reporter gene under the control of an IFN-stimulated response element (ISRE) containing MxA promoter.; format: functional; conditions: 30 µM
[7] = molecular target: T4, Tyrosyl-tRNA synthetase, putative (Trypanosoma cruzi (strain CL Brener)) (UniProt Q4DSP6); assay: Trypanosoma cruzi tyrosyl tRNA synthetase (TcYRS) _High Tyrosine SOP; format: functional; conditions: 30 µM; note: in the data most compounds retested in dose-response had high values
T4 sequence (whole entry): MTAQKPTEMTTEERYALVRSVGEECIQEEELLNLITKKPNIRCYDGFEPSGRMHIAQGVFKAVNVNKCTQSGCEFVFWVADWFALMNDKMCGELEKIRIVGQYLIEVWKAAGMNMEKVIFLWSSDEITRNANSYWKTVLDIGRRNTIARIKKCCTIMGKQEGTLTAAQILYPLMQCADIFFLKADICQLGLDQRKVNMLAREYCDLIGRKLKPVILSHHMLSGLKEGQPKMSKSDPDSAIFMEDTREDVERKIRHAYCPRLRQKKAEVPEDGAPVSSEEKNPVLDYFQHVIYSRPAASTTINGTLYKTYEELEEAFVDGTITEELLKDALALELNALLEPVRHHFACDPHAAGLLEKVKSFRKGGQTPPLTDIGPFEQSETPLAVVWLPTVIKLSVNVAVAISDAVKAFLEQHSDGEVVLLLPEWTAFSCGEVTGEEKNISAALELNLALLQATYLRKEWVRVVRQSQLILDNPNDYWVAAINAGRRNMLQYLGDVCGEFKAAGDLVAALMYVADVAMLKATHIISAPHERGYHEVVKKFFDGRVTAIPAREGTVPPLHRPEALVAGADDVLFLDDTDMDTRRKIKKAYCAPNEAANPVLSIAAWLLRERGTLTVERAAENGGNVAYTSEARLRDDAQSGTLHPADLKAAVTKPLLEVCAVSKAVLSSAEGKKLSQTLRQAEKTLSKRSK

[8] = molecular target: T4, Tyrosyl-tRNA synthetase, putative (Trypanosoma cruzi (strain CL Brener)); assay: Trypanosoma cruzi tyrosyl tRNA synthetase (TcYRS) SOP; format: functional; conditions: 30 µM
[9] = molecular target: Chromo domain-containing protein 1 (Saccharomyces cerevisiae (strain ATCC 204508 / S288c) (Baker's yeast)) (UniProt P32657); assay: ScCHD-1 Enzyme Inhibition Assay; format: functional; conditions: 30 µM; note: in the data most compounds retested in dose-response had high values
Chromo domain-containing protein 1 (Saccharomyces cerevisiae (strain ATCC 204508 / S288c) (Baker's yeast)), sequence (P32657 whole entry, the tested form may be a part): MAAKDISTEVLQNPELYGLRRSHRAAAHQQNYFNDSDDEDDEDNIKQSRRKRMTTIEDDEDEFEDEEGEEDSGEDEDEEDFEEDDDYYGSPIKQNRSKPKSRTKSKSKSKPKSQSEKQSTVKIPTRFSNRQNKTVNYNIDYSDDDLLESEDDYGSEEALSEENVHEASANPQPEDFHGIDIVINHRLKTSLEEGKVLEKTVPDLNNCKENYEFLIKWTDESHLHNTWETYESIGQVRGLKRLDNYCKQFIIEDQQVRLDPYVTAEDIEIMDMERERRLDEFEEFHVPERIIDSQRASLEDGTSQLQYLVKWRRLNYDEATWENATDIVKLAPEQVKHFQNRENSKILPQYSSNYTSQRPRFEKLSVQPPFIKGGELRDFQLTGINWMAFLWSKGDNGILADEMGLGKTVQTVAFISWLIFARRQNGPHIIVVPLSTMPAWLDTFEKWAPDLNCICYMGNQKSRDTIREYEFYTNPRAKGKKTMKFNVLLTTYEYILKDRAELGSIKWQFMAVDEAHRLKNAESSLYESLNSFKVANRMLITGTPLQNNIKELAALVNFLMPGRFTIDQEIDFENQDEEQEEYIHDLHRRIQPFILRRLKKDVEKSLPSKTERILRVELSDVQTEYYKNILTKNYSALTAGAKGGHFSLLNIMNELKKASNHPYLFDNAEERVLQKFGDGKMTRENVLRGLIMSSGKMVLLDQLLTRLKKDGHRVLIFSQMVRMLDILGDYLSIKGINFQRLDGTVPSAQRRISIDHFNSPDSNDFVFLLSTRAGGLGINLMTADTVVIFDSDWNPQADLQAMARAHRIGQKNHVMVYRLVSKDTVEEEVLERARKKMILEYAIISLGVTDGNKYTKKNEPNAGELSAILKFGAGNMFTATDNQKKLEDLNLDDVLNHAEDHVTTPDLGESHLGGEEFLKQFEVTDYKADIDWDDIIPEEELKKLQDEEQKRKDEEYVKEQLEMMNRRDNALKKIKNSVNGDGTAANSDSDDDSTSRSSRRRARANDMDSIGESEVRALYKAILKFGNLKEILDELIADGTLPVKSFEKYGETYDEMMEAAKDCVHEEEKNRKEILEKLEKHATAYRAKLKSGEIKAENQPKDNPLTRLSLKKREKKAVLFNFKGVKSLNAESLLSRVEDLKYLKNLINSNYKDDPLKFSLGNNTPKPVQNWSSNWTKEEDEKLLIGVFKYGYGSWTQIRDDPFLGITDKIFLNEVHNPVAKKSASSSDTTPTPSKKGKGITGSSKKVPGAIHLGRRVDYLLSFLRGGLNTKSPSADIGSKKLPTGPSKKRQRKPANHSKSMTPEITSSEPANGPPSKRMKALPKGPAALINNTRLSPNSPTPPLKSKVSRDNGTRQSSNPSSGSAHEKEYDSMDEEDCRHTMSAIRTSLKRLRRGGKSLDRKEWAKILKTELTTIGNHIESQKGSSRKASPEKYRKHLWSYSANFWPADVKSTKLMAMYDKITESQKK

Sialic acid-binding Ig-like lectin 9 (Homo sapiens), sequence (Q9Y336 whole entry): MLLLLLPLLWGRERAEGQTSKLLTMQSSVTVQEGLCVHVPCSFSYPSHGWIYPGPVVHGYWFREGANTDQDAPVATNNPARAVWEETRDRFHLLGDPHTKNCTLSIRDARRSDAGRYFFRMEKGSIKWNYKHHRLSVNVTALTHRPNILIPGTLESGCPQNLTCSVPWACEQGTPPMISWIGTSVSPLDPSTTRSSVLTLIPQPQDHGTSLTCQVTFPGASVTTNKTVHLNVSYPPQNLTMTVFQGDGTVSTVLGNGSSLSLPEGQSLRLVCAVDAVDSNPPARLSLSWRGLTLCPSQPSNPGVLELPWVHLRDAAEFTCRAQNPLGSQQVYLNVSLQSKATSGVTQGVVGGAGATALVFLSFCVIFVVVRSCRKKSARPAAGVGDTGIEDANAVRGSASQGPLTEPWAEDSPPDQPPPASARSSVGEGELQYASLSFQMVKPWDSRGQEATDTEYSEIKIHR
Protein translocase subunit SecA (Escherichia coli (strain K12)), sequence (P10408 whole entry): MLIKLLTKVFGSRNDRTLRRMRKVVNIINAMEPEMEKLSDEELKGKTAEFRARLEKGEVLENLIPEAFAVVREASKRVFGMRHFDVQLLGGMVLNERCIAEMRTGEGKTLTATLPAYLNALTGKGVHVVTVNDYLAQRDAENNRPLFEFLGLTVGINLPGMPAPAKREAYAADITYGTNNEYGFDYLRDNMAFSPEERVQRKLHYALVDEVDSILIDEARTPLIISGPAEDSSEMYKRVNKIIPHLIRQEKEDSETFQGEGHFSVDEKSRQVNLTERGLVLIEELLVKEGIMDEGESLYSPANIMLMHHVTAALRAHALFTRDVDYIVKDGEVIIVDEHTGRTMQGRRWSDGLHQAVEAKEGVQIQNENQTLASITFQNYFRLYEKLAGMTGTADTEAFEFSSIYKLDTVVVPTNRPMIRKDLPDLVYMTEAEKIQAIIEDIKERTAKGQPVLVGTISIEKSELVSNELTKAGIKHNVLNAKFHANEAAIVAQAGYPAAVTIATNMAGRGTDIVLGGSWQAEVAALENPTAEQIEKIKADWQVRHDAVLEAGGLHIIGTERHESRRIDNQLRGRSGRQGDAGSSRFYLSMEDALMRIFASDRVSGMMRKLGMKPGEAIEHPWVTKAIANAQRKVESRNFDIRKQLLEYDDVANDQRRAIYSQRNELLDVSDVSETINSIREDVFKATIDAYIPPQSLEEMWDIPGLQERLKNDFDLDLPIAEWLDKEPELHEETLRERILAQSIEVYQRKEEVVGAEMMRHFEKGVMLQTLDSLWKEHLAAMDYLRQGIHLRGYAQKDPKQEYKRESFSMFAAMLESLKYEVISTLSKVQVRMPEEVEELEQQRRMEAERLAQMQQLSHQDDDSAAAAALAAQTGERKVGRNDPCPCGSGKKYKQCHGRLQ

SMILES: O=C(O)c1ccn(-c2ccccc2NS(=O)(=O)c2ccccc2)n1
- Percent Effect [1]: -4.7%
- Percent Effect [2]: 0%
- Percent Effect [3]: 0.362%
- Percent Effect [4]: 0.187%
- Percent Effect (Trypanosoma cruzi): -5.16%
- Percent Effect [5]: 2.08%
- Percent Effect [6]: 9.24%
- Percent Effect (Homo sapiens): 7.84%
- Percent Effect [7]: 3.83%
- Percent Effect [8]: 3.7%
- Percent Effect [9]: -5.14%

SMILES: CN(C)c1nc2c(c(N3CCC(O)CC3)n1)CN(CC1CCNC1)CC2 (stereo not given)
- Percent Effect [1]: -1.69%
- Percent Effect [2]: 10.8%
- Percent Effect [3]: -1.59%
- Percent Effect [4]: 10.5%
- Percent Effect (Trypanosoma cruzi): 0.193%
- Percent Effect [5]: 0.476%
- Percent Effect [6]: 10.9%
- Percent Effect (Homo sapiens): 2.62%
- Percent Effect [7]: 12.2%
- Percent Effect [8]: 19.5%
- Percent Effect [9]: -4.09%

SMILES: O=C(NCCn1ccnc1)c1cccc(F)c1
- Percent Effect [1]: -1.92%
- Percent Effect [2]: 18.4%
- Percent Effect [3]: -6.48%
- Percent Effect [4]: -8.53%
- Percent Effect (Trypanosoma cruzi): -4.39%
- Percent Effect [5]: 0.36%
- Percent Effect [6]: 9.56%
- Percent Effect (Homo sapiens): -11.5%
- Percent Effect [7]: 5.42%
- Percent Effect [8]: 13.6%
- Percent Effect [9]: -6.88%

SMILES: COCCCn1ccnc1-c1cnc(OC)nc1
- Percent Effect [1]: -0.0522%
- Percent Effect [2]: 5.41%
- Percent Effect [3]: -3.25%
- Percent Effect [4]: 0.687%
- Percent Effect (Trypanosoma cruzi): -0.386%
- Percent Effect [5]: -3.33%
- Percent Effect [6]: 21.6%
- Percent Effect (Homo sapiens): -18.9%
- Percent Effect [7]: 6.88%
- Percent Effect [8]: 4.88%
- Percent Effect [9]: -3.88%

SMILES: CC(C)(C)c1n[nH]c(C2CN(C(=O)c3cc(C4CC4)on3)CCO2)n1 (stereo not given)
- Percent Effect [1]: -2.82%
- Percent Effect [2]: 7.89%
- Percent Effect [3]: 1.22%
- Percent Effect [4]: -5.79%
- Percent Effect (Trypanosoma cruzi): 5.55%
- Percent Effect [5]: -8.28%
- Percent Effect [6]: -4.7%
- Percent Effect (Homo sapiens): 0.97%
- Percent Effect [7]: 1.06%
- Percent Effect [8]: 5.2%
- Percent Effect [9]: -10.8%

SMILES: COC(=O)c1cccc(C(=O)N2CCN(c3ccccc3F)CC2)n1
- Percent Effect [1]: -5.05%
- Percent Effect [2]: 20.8%
- Percent Effect [3]: -7.33%
- Percent Effect [4]: -10.6%
- Percent Effect (Trypanosoma cruzi): 7.59%
- Percent Effect [5]: 1.94%
- Percent Effect [6]: 13.9%
- Percent Effect (Homo sapiens): 15.5%
- Percent Effect [7]: 5.29%
- Percent Effect [8]: 16.7%
- Percent Effect [9]: -10.4%

SMILES: O=C(O)c1cc2c(nc1O)CC(c1cccs1)CC2=O (stereo not given)
- Percent Effect [1]: -5.09%
- Percent Effect [2]: 17.3%
- Percent Effect [3]: -2.58%
- Percent Effect [4]: -0.782%
- Percent Effect (Trypanosoma cruzi): -5.5%
- Percent Effect [5]: -2.64%
- Percent Effect [6]: 15.9%
- Percent Effect (Homo sapiens): -5.05%
- Percent Effect [7]: 2.12%
- Percent Effect [8]: -20.5%
- Percent Effect [9]: -9.66%

SMILES: Cc1nc(CN2CCCCC2Cn2cncn2)nc2ccccc12 (stereo not given)
- Percent Effect [1]: -2.07%
- Percent Effect [2]: 26%
- Percent Effect [3]: -3.54%
- Percent Effect [4]: -19.4%
- Percent Effect (Trypanosoma cruzi): 3.23%
- Percent Effect [5]: 1.47%
- Percent Effect [6]: 20.1%
- Percent Effect (Homo sapiens): 2.22%
- Percent Effect [7]: 10.5%
- Percent Effect [8]: 23.5%
- Percent Effect [9]: -22.8%

SMILES: CCN1CC2(CCC1=O)CCN(C(=O)c1ccc(Cl)cc1O)CC2
- Percent Effect [1]: 0.161%
- Percent Effect [2]: 12.5%
- Percent Effect [3]: -4.82%
- Percent Effect [4]: 5.1%
- Percent Effect (Trypanosoma cruzi): 4.37%
- Percent Effect [5]: 25.6%
- Percent Effect [6]: 4.56%
- Percent Effect (Homo sapiens): 19.3%
- Percent Effect [7]: 4.21%
- Percent Effect [8]: 15.4%
- Percent Effect [9]: -5.87%

SMILES: COCC(NC(=O)c1ccc[nH]1)c1cccc(C(F)(F)F)c1 (stereo not given)
- Percent Effect [1]: -6.18%
- Percent Effect [2]: 2.74%
- Percent Effect [3]: -4.37%
- Percent Effect [4]: 35.1%
- Percent Effect (Trypanosoma cruzi): 9.01%
- Percent Effect [5]: 32.3%
- Percent Effect [6]: 4.79%
- Percent Effect (Homo sapiens): 3.46%
- Percent Effect [7]: 0%
- Percent Effect [8]: 10%
- Percent Effect [9]: -5.6%

Reference: ChEMBL document CHEMBL3988442, “University of Dundee, Small-Polar-MMV Screening Library” (2021)
